Coupling enz: counter-screen for Giardia aldolase inhibitors: coupling enzyme system | coupling enzyme system counterscreen, AmpLite Red fluorescence | activity change, negative = inhibition, % at 58.2 µM, hits read low | actives 0.67% (n = 290,000); in the data active means activity change below about -30%
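Compounds tested against the coupling enzymes alone at 57.5 uM final; readout was AmpLite Red fluorescence (525/598 nm) after 20 min at RT.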
NPSR antag: antagonists of human neuropeptide S receptor cAMP signaling; actives 1% (n = 220,000); Q6W5P4; AID 1461; Potency, µM (series often up to 38.3 µM), usual class: inhibitors; CHO-NPSR cells, cAMP TR-FRET, antagonist mode; active means well fitted curve in the direction sought with a large enough effect; inconclusive means small, poorly fitted or top-dose-only effect, or another doubt; inactive means no such curve, though single readings can be large; an effect the other way counts as inactive or inconclusive; further: nearly all actives have a fitted effect of over 50% in size
Sfp inh: inhibitors of Bacillus subtilis Sfp phosphopantetheinyl transferase. Biochemical Sfp PPTase activity, qHTS. Potency, µM, most hits filed as inhibitors. actives 3.5% (n = 310,000). AID 1490; active means well fitted curve in the direction sought with a large enough effect; inconclusive means small, poorly fitted or top-dose-only effect, or another doubt; inactive means no such curve, though single readings can be large; an effect the other way counts as inactive or inconclusive;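 further: the enzyme is Sfp with the accession as filed and its product quenches rhodamine fluorescence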
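Reaction rates are the 30-min fluorescence difference (ex 525, em 598 nm) in wells containing 15 nM Sfp, 5 uM rhodamine-CoA and 12.5 uM BHQ-2-YbbR at pH 7.6 with 10 mM MgCl2.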
ALDH1A1 inh: inhibitors of human aldehyde dehydrogenase 1A1; Potency, µM (highest dose often 75.3 µM), hits mostly inhibitors; Purified ALDH1A1, NADH fluorescence, propionaldehyde substrate; actives 7.3% (n = 220,000); P00352
Target sequence (P00352 whole entry, looked up): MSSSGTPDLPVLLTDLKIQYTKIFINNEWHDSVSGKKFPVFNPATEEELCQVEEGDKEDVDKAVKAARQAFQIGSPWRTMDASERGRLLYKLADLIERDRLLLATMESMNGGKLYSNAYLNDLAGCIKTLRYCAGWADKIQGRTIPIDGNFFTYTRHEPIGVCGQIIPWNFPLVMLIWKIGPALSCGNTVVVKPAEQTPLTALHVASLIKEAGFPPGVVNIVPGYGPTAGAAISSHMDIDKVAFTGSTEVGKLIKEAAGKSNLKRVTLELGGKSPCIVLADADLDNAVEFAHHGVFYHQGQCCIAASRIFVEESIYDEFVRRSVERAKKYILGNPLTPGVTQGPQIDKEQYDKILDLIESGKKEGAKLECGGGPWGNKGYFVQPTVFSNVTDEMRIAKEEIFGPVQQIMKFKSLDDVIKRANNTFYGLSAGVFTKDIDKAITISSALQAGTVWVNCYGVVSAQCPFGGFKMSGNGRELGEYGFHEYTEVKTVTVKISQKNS
RGS12 GoLoco inh: RGS12 GoLoco-Gai1 interaction inhibition; Gai1:RGS12 GoLoco peptide FP, rhodamine, 10 min; Potency, µM (series often up to 61.6 µM), most hits filed as inhibitors; AID 880; actives 0.44% (n = 230,000); active means well fitted inhibition curve with a large enough effect, not every such curve was filed as active; inactive means no such curve, though single readings can be large or run the other way; further: nearly all actives have a fitted effect of over 30% in size
KDM4E inh: JMJD2E (human) inhibition. AID 2147. actives 1.6% (n = 230,000). JMJD2E catalytic domain, FDH-coupled NADH fluorescence (FDH is formaldehyde dehydrogenase). Potency, µM (series often up to 57.1 µM), actives largely listed as inhibitors. B2RXH2; further: nearly all actives have a fitted effect of over 50% in size
Numbers stand for hits; - = inactive; ? = inconclusive; . = no result shown; ! = not confirmed by another sample; [ ] = another dose, or the depositor's remark. Hits are enriched below; roughly 8.5% of the tested compounds scored in any of these assays. Unless noted, the call rests on the fitted dose curve; in most records, active means well fitted inhibition curve with a large enough effect (not every such curve was filed as active); inconclusive means small, poorly fitted or top-dose-only effect, or another doubt; inactive means no such curve, though single readings can be large or run the other way.

SMILES	Coupling enz	NPSR antag	Sfp inh	ALDH1A1 inh	RGS12 GoLoco inh	KDM4E inh
CCn1c(N)c(C(=O)NCC2CCCO2)sc1=S (stereo not given)	-	-	18µM	8.9µM	-	-
Nc1cc(Cl)ccc1N1CCCCCC1	-	-	-	18µM	-	?
Cc1cc2cc(C(c3nnnn3Cc3ccco3)N3CCCCC3)c(=O)[nH]c2cc1C (stereo not given)	-	-	40µM	?	-	-
CC(C)c1ccc(S(=O)(=O)N2CCN(C(C)C(=O)Nc3ccccc3-c3ccccc3)CC2)cc1 (stereo not given)	-	-	-	2.8µM	-	-
CCOc1ccc2[nH]c(=O)c(CN(Cc3ccco3)C(CC)c3nnnn3Cc3ccccc3)cc2c1 (stereo not given)	-	-	?	?	-	?
CC1=NN(c2ccc(Cl)cc2)C(=O)C1C(c1cccc(O)c1)c1c(C)[nH]n(-c2ccc(Cl)cc2)c1=O (stereo not given)	-	-	-	4µM	-	3.2µM
O=C(CSc1ncnc2nc[nH]c12)c1ccc([N+](=O)[O-])cc1	-	-	45µM	?	-	-
O=C(Nc1ccc(Cl)cc1)OCCn1nnnc1C(c1ccccc1)N1CCOCC1 (stereo not given)	-	-	-	-	-	-
COc1ccc2[nH]c3c(c2c1)CCNC3c1ccc([N+](=O)[O-])o1 (stereo not given)	-	.	50µM	.	.	.
Cc1cc(C2C(C#N)=C(N)SC(N)=C2C#N)c(C)s1	-	-	?	25µM	-	-
CCCn1c(=O)cc(N)n(-c2ccc(OC(F)(F)F)cc2)c1=O	-	.	-	.	.	.
O=C(N/N=C\c1cc([N+](=O)[O-])ccc1N1CCCC1)c1ccccn1	-	-	-	?	-	-
CCn1c(Cc2ccccc2)n[nH]c1=S	-	-	-	.	-	-
COCCC(=O)N1CCC(Oc2ccc(C(=O)N3CCC(N(C)C)C3)cc2)CC1 (stereo not given)	-	.	-	.	.	.
C/C(=N\Nc1nc(C(C)(C)C)cs1)c1ccc(O)cc1	-	.	50µM	.	.	.
COCCNC(=O)CSc1nc2sc(C)c(C)c2c(=O)n1-c1ccccc1	-	-	-	.	-	-
O=C1N=C(N2CCOCC2)S/C1=C/c1cccs1	-	-	-	-	-	-
CS(=O)(=O)NNC(=O)c1cc2cc3ccccc3nc2s1	-	-	-	?	-	?
CCCCNC(=O)O[C@@H]1C[C@H]2CCC(=O)N3CC[C@@H](C1)[C@@H]23	-	.	-	.	.	.
COC(=O)c1c(NC(=O)CCNCc2ccco2)sc2c1CCC2	-	-	-	24µM	-	?
CCCNC(=S)N1CCC(NC(=O)c2ccc(C)cc2)CC1	-	.	-	.	.	.
O=c1c2cc(N3CCOCC3)ccc2[nH]c(=S)n1Cc1ccccn1	-41	-	20µM	?	-	?
Cc1ccc(-n2c(Cl)c(Cl)nc(Cl)c2=O)cc1	-	10µM	?	0.63µM	2µM	-
CCN(CCCc1ccccc1)CCCc1ccccc1	-	-	-	-	28µM!	8.9µM
COc1ccc(C(=O)/C=C/C(=O)N(Cc2ccccc2)C(C(=O)NC2CCCCC2)c2ccncc2)c(O)c1 (stereo not given)	-	-	-	-	-	-
SMILES	Coupling enz	NPSR antag	Sfp inh	ALDH1A1 inh	RGS12 GoLoco inh	KDM4E inh
CCCCOCCCNC(=S)Nc1ccc(S(=O)(=O)N2CCOCC2)cc1	-	-	-	.	-	?
Cc1ccc(NS(=O)(=O)c2ccc3[nH]c(=O)[nH]c3c2)c(C)c1	-	-	-	?	-	-
O=C(Nc1ccc(F)cc1F)c1cc(-c2ccco2)nc2ccccc12	-	.	32µM	.	.	.
COc1ccc(C)cc1NC(=O)CCNC(=O)Cn1ccc2ccccc2c1=O	-	.	-	.	.	.
O=C1OC(/C=C/c2ccc(Cl)cc2)=NC/1=C/c1ccco1	-	-	-	2µM	-	-
Cc1cc(/C=N/O)c(C)n1-c1ccc(Br)cc1	-	-	-	8.9µM	-	-
O=C(CC(Nc1cccc(Cl)c1Cl)C(=O)OCC(=O)c1cccs1)c1ccccc1 (stereo not given)	-	-	56µM	?	-	-
CCOC(=O)C1CCCN(Cc2ccccc2F)C1 (stereo not given)	-	?	?	11.2µM	-	-
CN(Cc1ccccc1)c1ncnc2sccc12	-	.	-	.	.	.
Cc1ccc2cccc(Oc3ccc([N+](=O)[O-])cc3[N+](=O)[O-])c2n1	-	-	-	-	-	-
CCN1C(=O)CSc2ccc(C(=O)NCc3ccco3)cc21	-	-	-	13µM	-	-
CCc1cccc(C)c1N=Cc1c(O)c2ccccc2oc1=O	-	.	-	.	.	.
COc1ccccc1N1C(=O)CC(Sc2n[nH]c(-c3cccc(C)c3)n2)C1=O (stereo not given)	-	?	5.6µM	2µM	-	-
O=C(CSc1nc2ccc(NC(=O)CSc3nnnn3Cc3ccccc3)cc2s1)Nc1ccccc1	-	-	-	13µM	-	-
O=C1N=C(N2CCN(c3ccccc3)CC2)S/C1=C\c1ccco1	-	-	-	-	-	-
Cc1noc(C)c1CSc1nc2ccccc2n1CCc1ccccc1	-	?	?	28µM	-	-
COc1ccc(CNC(=O)C2CCC(CNS(=O)(=O)c3ccccc3)CC2)cc1 (stereo not given)	-	.	-	.	.	.
CCCCC1C(=O)N(c2ccccc2)N(c2ccccc2)C1=O	-	?	?	?	-	-
O=C1CC(NNc2ccccc2)C(=O)N1c1ccc(N2CCCCC2)cc1 (stereo not given)	-	-	-	?	-	-
COc1ccc(C2=NN(CN3C(=O)C(=O)c4ccccc43)C(c3ccc(OC)cc3)C2)cc1 (stereo not given)	-	-	-	0.112µM	-	-
COCc1nnc(NC(=O)COc2ccc3c(c2)OCO3)s1	-	.	56µM	.	.	.
CCNc1ccc(S(=O)(=O)N(C)C)cc1NCC(=O)Nc1ccc(F)c(Cl)c1	-	-	-	25µM	-	-
O=C(NCc1ccc2c(c1)OCO2)C1CCC(CNS(=O)(=O)c2cccc3nsnc23)CC1 (stereo not given)	-	-	-	?	-	-
CC(=O)N1C2(C=CC1(C)C(=O)NCc1ccccn1)CCCCC2 (stereo not given)	-	.	?	?	-	?
COc1ccc2ccc3c(c2c1)N=C[C@]1(O3)N(C)c2ccccc2C1(C)C	-66.8	-	50.1µM	?	-	11.2µM
CC(C)(C)c1ccc(S(=O)(=O)Nc2ccc(Cc3ccncc3)cc2)cc1	-	?	-	1.1µM	-	-
O=C(OCc1ccc(F)cc1)c1ccc2ccccc2n1	-	-	-	-	-	-
Cc1ccc(-c2cc(-c3ccccc3)[nH]c(=S)c2C#N)cc1	-	-	-	?	-	-
Cc1ccc2[nH]c(=O)c(C(c3nnnn3CCc3ccccc3)N3CCOCC3)cc2c1 (stereo not given)	-	-	-	?	-	?

Screening data: PubChem, National Center for Advancing Translational Sciences (NCATS)
